# Laboratory results as given in PubChem BioAssay (NCI).
# This is part of a sample that, as a whole, favours compounds with a hit. Of some 83,000 tested, about 20% had one in any assay.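 How to read the values: 0–100, growth inhibition (40 = 60% inhibited); 0, no net growth; -100 to 0, cell death (-40 = 40% of starting cells died; -100 = all dead).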 Values without a mark were called inactive. Activity calls are given as the source filed them. Rule for the calls: active = growth percent below 10; inactive = the rest.
# Legend:
# Assay in all cases: NCI-60 one-dose screen, 48 h (100 = growth as untreated, 0 = no growth, -100 = all killed)
# Details in all cases: 10 µM unless noted
# SK-MEL-2 melanoma = test system: SK-MEL-2 melanoma
# EKVX NSCLC = test system: EKVX NSCLC
# SN12C renal = test system: SN12C renal
# UO-31 renal = test system: UO-31 renal
# TK-10 renal = test system: TK-10 renal
# ACHN renal = test system: ACHN renal
# CAKI-1 renal = test system: CAKI-1 renal
# A498 renal = test system: A498 renal
# CCRF-CEM leukemia = test system: CCRF-CEM leukemia
# MOLT-4 leukemia = test system: MOLT-4 leukemia
SMILES,growth (SK-MEL-2 melanoma),growth (EKVX NSCLC),growth (SN12C renal),growth (UO-31 renal),growth (TK-10 renal),growth (ACHN renal),growth (CAKI-1 renal),growth (A498 renal),growth (CCRF-CEM leukemia),growth (MOLT-4 leukemia)
CC1OC(n2c3ccccc3c3c4c(c5c6ccccc6[nH]c5c32)C(=O)N(CCN2CCOCC2)C4=O)CC(O)C1O (stereo not given),99.7%,56.7%,19.8%,25.5%,58.5%,8.9% (active),14.9%,47.5%,27%,6.7% (active)
COc1ccc2nc(-c3ccc(-c4noc(-c5ccc(Cl)cc5)n4)cc3)[nH]c2c1,100%,91.2%,77.7%,55.8%,120%,77.9%,92.1%,90.7%,57%,79%
CC(C)(C)[Si](C)(C)OC1[C@@H](CNC(N)=O)O[C@@H](n2cnc3c(NC(=O)Nc4ccccc4)ncnc32)[C@H]1O[Si](C)(C)C(C)(C)C (stereo not given in full),80.9%,59.7%,-33.7% (active),40.9%,84.5%,40.2%,92.2%,81%,47.9%,23.5%
COc1cccc(-c2nc3sccn3c2-c2ccnc(NCCN3CCCN(C)S3(=O)=O)n2)c1,97.1%,103%,64.7%,73.4%,120%,54%,50.7%,98.1%,63.3%,82.8%
COc1ccccc1CNCCCN1C(=O)c2ccc3c4c(ccc(c24)C1=O)C(=O)N(CCCNCCCN)C3=O,-47.3% (active),34.7%,-56.8% (active),23.3%,33.3%,9.16% (active),31.9%,14.9%,7.88% (active),-24.5% (active)
CN1CCC2(CC1)N=C(SCC(=O)Nc1cnc3ccccc3c1)C(c1ccc(Br)cc1)=N2,-31.2% (active),37.9%,31.1%,-12.5% (active),30.1%,5.39% (active),8.73% (active),44.6%,4.53% (active),1.51% (active)
CCN(CC)CCNC(=O)C(F)(F)C(F)(F)C(F)(F)F,106%,102%,108%,89.9%,108%,101%,94.6%,102%,100%,109%
Nc1c(C(=O)C[C@@H](N)CO)ccc2c1C(=O)CCO2,46.8%,97.8%,32.7%,45.5%,71.4%,45.6%,29.8%,-37.5% (active),20.6%,33.4%
COc1ccc(Oc2nc(Nc3ccc(N4CCOCC4)cc3)ncc2NC(=O)Nc2cccc(OC)c2)cc1,39.2%,84.6%,50.7%,75.8%,75.9%,68%,62.2%,66.3%,68.1%,40.4%
CCCCOc1nc2ccc(C)cc2cc1/C=C/C(=O)/C=C(O)/C=C/c1cc2cc(C)ccc2nc1OCCCC,103%,102%,111%,97.7%,102%,102%,98.1%,116%,97.6%,98.8%
Cc1ccc(Nc2cccc3ccccc23)cc1,93.3%,101%,96.6%,45.5%,59.7%,84.8%,63.3%,83.3%,84.8%,77.3%
COc1ccc(C(=O)N2N=C(c3ccc(F)cc3)CC2c2cn(-c3ccccc3)nc2-c2ccccc2)cc1 (stereo not given),75.1%,70.9%,63%,68.1%,80.2%,86.5%,63.2%,93.2%,57.1%,42.2%
CCN(CC)CCCC(C)Nc1c(-c2ccccc2)cnc2cc(Cl)ccc12 (stereo not given),35.1%,83.4%,74.1%,50.3%,59.8%,93%,85.8%,60%,62.1%,48.5%
O=C(Nc1ccc(Br)cc1)c1ccc(Cl)c(Cl)c1,102%,24%,60.7%,59.1%,107%,18.1%,8.9% (active),65.7%,1.53% (active),23.3%
COc1ccc(CNc2c3ccccc3nc3ccc(OC)cc23)cc1,40.9%,24.2%,20.8%,6.24% (active),33.6%,10.2%,19.9%,-5.96% (active),19.4%,-0.147% (active)
COc1ccc(-c2cc(C(=O)Nc3ccc(C)cc3)nc3[nH]c(=O)sc23)cc1,29.2%,73.3%,58.2%,58.3%,61.1%,90.2%,60.6%,9.83% (active),71.1%,81.5%
CCCCCCCCCCCCCCCCCC(=O)OCCCCCCCCCCCCC,112%,106%,111%,95%,122%,104%,103%,105%,73%,113%
N/C(=C\C(=O)n1nc(-c2ccccc2)cc1N)c1ccccc1,-16.7% (active),69.5%,62.1%,38.2%,101%,63.7%,65.3%,67.8%,40.1%,43%
CC(=O)O[C@@H]1CC2C(C)(C)CCCC2(C)C2=C1C(=O)C(C(C)C)=CC2=O (stereo not given in full),-47.9% (active),10.8%,7.47% (active),-94.1% (active),18.6%,-70.2% (active),-3.95% (active),-63.3% (active),14%,9.69% (active)
CN(C)N1C(=O)c2c(Cl)c(Cl)c(Cl)c(Cl)c2C1=O,105%,124%,103%,95.9%,98%,133%,126%,106%,89%,88.3%
COc1ccc(NC(=O)c2sc3c(=O)[nH]c(C(F)(F)F)nc3c2C)cc1,91.5%,83.8%,99.8%,74.2%,104%,102%,85.4%,108%,90%,89.7%
COc1ccc(N=C2CSc3nnc(-c4cc(F)c(Cl)cc4Cl)n3N2)cc1,25.8%,10.8%,7.26% (active),-69.5% (active),-48.1% (active),-26.2% (active),-11.2% (active),-41.7% (active),-24.4% (active),-4.82% (active)
COc1nccc2c(Sc3ccccc3)nc(N)nc12,101%,117%,105%,75.3%,103%,108%,106%,76.2%,97.7%,94.5%
C=CC(=O)N1CN(C(=O)C=C)CN(C(=O)C=C)C1,110%,108%,95.2%,55.2%,-11.4% (active),22.4%,3.54% (active),106%,10.1%,23.4%
Cc1ccc(OC2=C(C#N)C(=N)N3C(=NN2)Sc2c(C)ccc(C)c23)cc1,121%,91.5%,106%,82.7%,129%,99%,86%,94.9%,94.9%,89.1%
Clc1cccc(CNc2c3ccccc3nc3ccccc23)c1,77.3%,27.2%,23.6%,16%,52.1%,15.7%,28.2%,-3.08% (active),18.1%,1.13% (active)
Fc1ccc(-c2cnc3nonc3n2)c(F)c1,108%,108%,107%,89.1%,121%,95.2%,96.3%,80.9%,46.1%,77.6%
COc1cc(Nc2ncccc2/C=C/C(=O)c2cc(OC)c(OC)c(OC)c2)cc(OC)c1OC,78.3%,90.5%,79.3%,65.6%,121%,76.1%,72%,84.9%,40.8%,70.9%
